Results: PubChem BioAssay AID492947 (National Center for Advancing Translational Sciences (NCATS), 2010)
The campaign covered roughly 330,000 compounds. About 80 (0.02%) were called active. The sample as a whole holds a higher share of actives than the screen did. Values without a mark were called inactive. Calls come from the whole dose curve; as a rule, active = well fitted activation curve with a large enough effect; inconclusive = small, poorly fitted or top-dose-only effect; inactive = flat fitted curve, though single readings scatter.

biological target: Beta-2 adrenergic receptor (Homo sapiens) (UniProt P07550); assay: qHTS assay of beta-arrestin-biased ligands of beta2-adrenergic receptor; conditions: beta-arrestin recruitment to beta2AR, cell-based reporter; series mostly up to 46.1 µM; activation: at the top concentration; note: nearly all actives have a fitted effect of over 65% in size;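 for activation: 0% = DMSO controls and full agonism = EC100 isoproterenol or metaproterenol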
From the text: NIH Molecular Libraries Probe Production Network [MLPCN]
NIH Chemical Genomics Center [NCGC]
PI: Bryan Roth and Bob Lefkowitz
The concept of biased agonism is an emerging concept of molecular pharmacology which proposes that seven transmembrane receptors (7TMRs) or G protein-coupled receptors (GPCRs), exist in multiple signaling conformations and complexes and that ligands (either agonists or antagonists) can induce signaling biased responses for distinct signal transduction cascades.
Furthermore, accumulating evidence over the last decade has drawn attention to a novel function of beta-arrestins as signal transducers that scaffold various signaling molecules upon activation of 7TMRs. […] This beta-arrestin-biased signaling presumably leads to distinct physiological outcomes from those by G protein activation.
Additionally, the active receptor conformations which […] on this beta-arrestin signaling are likely different from those activating G protein signaling
The goal of this screening project will be to discover and optimize novel beta-arrestin-biased ligands for beta2-AR signaling. A luminescent cell-based assay for beta2-AR-mediated agonism, known as the Tango assay, has been validated in which ligand binding of a recombinant beta2-AR and subsequent recruitment of a recombinant beta-arrestin lead to the release of the transcriptional activator tTA, which upregulates transcription of a tTA-responsive luciferase gene. […] Compounds were screened as a concentration-titration series that ranged from 46 microM to 0.6 nM.
NCGC Assay Protocol Summary:
Tango cells were dispensed into white, solid, tissue-culture-treated 1536-well plates at 1500 cells/well in DMEM, containing 1% fetal bovine serum (FBS). Then, 23 nL of compounds or DMSO were delivered to each well using a pin tool. Plates were incubated at 37 degrees C, 5% CO2 for 18 hr. Then 2.5 uL luminescent substrate mix (in-house prepared: 150 mM Tris-Cl, pH 7.6, 3 mM MgCl2, 1% Triton X-100, 5 mM DTT, 0.5 mM CoA, 0.15 mM ATP, 0.44 mM D-luciferin, final concentrations) was added to each well. Plates were then incubated for 15 minutes at room temperature, and subsequently measured on a ViewLux plate reader for luminescent signal using a clear filter with a 10 second exposure and 2x binning. The %Activity was determined from the corrected luminescence values.
Concentration-response curves were fitted to the signals arising from the resulting luminescence. The concentration-effect curves were then classified based on curve quality (r2), response magnitude and degree of measured activity, and compounds were subsequently categorized based on their curve class.
Keywords: biased agonism, beta2-AR, beta-arrestin, GPCR, 7TMR, Tango, luminescence, MLSMR, MLPCN, NIH Roadmap, qHTS, NCGC
Potency is the fitted concentration of half-maximal effect.

Sequence of Beta-2 adrenergic receptor (Homo sapiens) (P07550 whole entry, looked up): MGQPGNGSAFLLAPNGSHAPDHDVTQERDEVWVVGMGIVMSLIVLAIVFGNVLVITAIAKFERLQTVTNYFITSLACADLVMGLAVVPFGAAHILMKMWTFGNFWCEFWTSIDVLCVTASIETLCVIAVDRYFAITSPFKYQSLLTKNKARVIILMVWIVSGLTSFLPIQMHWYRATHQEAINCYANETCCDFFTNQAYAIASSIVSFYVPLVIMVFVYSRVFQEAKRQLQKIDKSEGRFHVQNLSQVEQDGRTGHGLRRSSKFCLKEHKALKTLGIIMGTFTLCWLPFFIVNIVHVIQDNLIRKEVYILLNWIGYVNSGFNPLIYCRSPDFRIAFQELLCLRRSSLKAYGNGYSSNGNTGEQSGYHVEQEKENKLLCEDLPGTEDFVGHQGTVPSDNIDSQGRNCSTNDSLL

SMILES | activation [%] | Potency
CCN1CCCC1CNC(=O)Cn1cnc2ccc(S(=O)(=O)N3CCC(C)CC3)cc2c1=O (stereo not given) | -0.835 | –
O=C(Nc1ccccc1F)C1C2C=CC3(O2)C1C(=O)N(c1cccnc1)C3C(=O)NC1CCCCC1 (stereo not given) | -0.119 | –
CCOC(=O)Cc1ncccc1C(=O)Nc1ccc(OC(F)(F)F)cc1 | 0.342 | –
CC1CCC(C(C)C)C(=O)/C1=C\c1ccc(NC(=O)CCC(=O)O)cc1 (stereo not given) | -0.303 | –
Cc1ccccc1N1CCN(C2CCCN(C(=O)c3cn4c(C)cccc4n3)C2)CC1 (stereo not given) | 0.177 | –
CC(C)CCNC(=O)CN(C(=O)Cn1nnc(-c2ccc(F)cc2)n1)C1CCCC1 | -0.252 | –
COc1ccc(OCC(=O)NCCc2ccc(S(N)(=O)=O)cc2)cc1 | -0.147 | –
O=C(NCc1ccccc1)C1CCCN(c2nc3ccsc3c(=O)s2)C1 (stereo not given) | 0.0158 | –
COc1ccc(CC(NC(C)=O)C(=O)NC2CCN(C(=O)C3CC3)CC2)cc1OC (stereo not given) | 0.0754 | –
CCCOC1CCCN(C(=O)c2cc(COc3cncc(Cl)c3)on2)C1 (stereo not given) | 0.0549 | –
Cc1c(Cl)cccc1NC(=O)NCc1ccc(C)n1C | 0.368 | –
CCOC(=O)c1c(-c2cccc(N)c2)cn2ccccc12 | -0.239 | –
C=CCN(c1ccccc1C(=O)NCC(=O)OCC)S(=O)(=O)c1ccc(C)cc1 | -0.554 | –
COC(=O)C(C)n1cnc2c(nnn2-c2ccc(F)cc2)c1=O (stereo not given) | -1.45 | –
Cc1ccccc1C1=NC(C(F)(F)F)(C(F)(F)F)c2c(n(-c3ccc(F)cc3)c(=O)[nH]c2=O)N1 | 2.31 | –
Cc1nn(-c2ccccc2)c(NC(=O)c2cccs2)c(-c2ccc(Cl)cc2)c1=O | -0.018 | –
C/C(=N\NC(=O)c1cc2c(s1)CCC(C)C2)c1cccnc1 (stereo not given) | -0.278 | –
Cc1ccc(S(=O)(=O)N(C)CC(=O)NCCc2c[nH]c3ccccc23)cc1 | -0.865 | –
CC(=O)Nc1ccc(S(=O)(=O)Nc2ccc(-c3ccc4nnc(C)n4n3)cc2)cc1 | -0.447 | –
O=C(Oc1ccc(Br)cc1C(=S)N1CCOCC1)c1cccc([N+](=O)[O-])c1 | 0.418 | –
CCOC(=O)N/N=C1\CC(C)S(=O)(=O)c2ccc(Cl)cc21 (stereo not given) | 0.455 | –
CCOc1cc2[nH]c(=S)n(CCCN3CCCC3=O)c(=O)c2cc1OCC | -0.317 | –
COC(=O)c1cccc(NC(=O)CN2CCC(NC(=O)c3cc(OC)c(OC)c(OC)c3)CC2)c1 | -0.217 | –
Cn1c(SCC(=O)N2CCCC2)nnc1-c1cccs1 | 0.281 | –
C=CCNC(=S)N/N=C/c1ccc(C)s1 | – | 5.62 µM (active)

SMILES | activation [%] | Potency
Cc1ccc(C2(C)NC(=O)N(CC(=O)N3CC(=O)Nc4ccccc43)C2=O)cc1 (stereo not given) | -0.447 | –
CCc1ccc(-c2nc(SCC(=O)NC3CCCC3)n[nH]2)cc1 | 0.447 | –
COC(=O)[C@H](CC(C)C)NC(=O)N1CCCCC1C (stereo not given in full) | -0.413 | –
O=C(Nc1cc(-c2nn(CC(=O)N3CCCCC3)c(=O)c3ccccc23)ccc1N1CCOCC1)c1ccc(Cl)cc1 | -0.799 | –
CCOC(=O)N1CCC(N(CCOC)C(=O)Nc2ccc(C)c(C)c2)CC1 | -1.07 | –
CCOC(=O)N1CCN(S(=O)(=O)N2CCCC(C(=O)NCCCN3CCC(C)CC3)C2)CC1 (stereo not given) | 0.177 | –
Cc1nnc(SCC(=O)Nc2ccc(S(=O)(=O)Nc3ccc(Cl)nn3)cc2)s1 | -0.792 | –
O=C(Cn1cncn1)N/N=C/c1c2ccccc2cc2ccccc12 | 0.226 | –
NC(=O)c1ccsc1NC(=O)COC(=O)Cc1n[nH]c(=O)c2ccccc12 | -0.009 | –
Cc1cccc(C)c1N1C(=O)CN(Cc2ccccc2)C1=S | -0.274 | –
CCN(C(=O)COC(=O)c1c(NC(C)=O)sc(C)c1C)C1CCS(=O)(=O)C1 (stereo not given) | -0.227 | –
Cc1ccc(S(=O)(=O)N2CCN(C(=O)CCC(=O)NC3CCCc4ccccc43)CC2)cc1 (stereo not given) | -0.327 | –
CCCOc1ccc(Cc2c(Cl)nc(SC)nc2NC)cc1 | 0.211 | –
Cc1nn(-c2ccccc2)c2sc(C(=O)N(Cc3ccco3)C(C)C(=O)NC(C)(C)C)cc12 (stereo not given) | -0.496 | –
CCn1cc(C(=O)Nc2cc(C)ccc2C)c(=O)c2ccc(C)nc21 | 0.25 | –
CSc1nnc(C2CCCN(CC(=O)Nc3ccccc3N3CCOCC3)C2)n1C(C)C (stereo not given) | 0.413 | –
CCOCCCNC(=O)c1cn(CC(C)C)c(=O)c2c1c1ccccc1n2C | -0.285 | –
COc1ccc(S(=O)(=O)N(C)CC(=O)N2CCCC2)cc1Cl | -0.204 | –
COCCn1c(SCC(=O)Nc2cc(OC)ccc2OC)nc2c(c1=O)SC(C)C2 (stereo not given) | -0.395 | –
Cc1ccc(S(=O)(=O)NCCC(=O)NNC(=O)C2COc3ccccc3O2)cc1 (stereo not given) | -0.347 | –
O=C(O)C1CCCN1S(=O)(=O)c1ccc2c(c1)CCC2 (stereo not given) | -0.269 | –
CCc1cccc(C)c1NC(=O)COC(=O)CC1CCCC1 | -0.1 | –
COc1ccc(S(=O)(=O)N(C)C[C@H]2Oc3ccc(NS(=O)(=O)c4cccs4)cc3CC(=O)N([C@H](C)CO)C[C@H]2C)cc1 | 0.0688 | –
CCc1ccc2oc(=O)cc(CN3CCCCC3C)c2c1 (stereo not given) | 0.329 | –
COc1nc(N=C(N)N)nc2c(C)cccc12 | -0.842 | –
